Records with an inconclusive call do not appear. Active and inactive are the calls of the source. Calls follow the shape of the dose curve; as a rule, active = well fitted inhibition curve with a large enough effect in the signal ratio in the repeat runs (not every such curve was filed as active); inconclusive = weak or mixed curves, or effect the other way; inactive = no such curve, though single readings can be large or run the other way; the % refers to the signal ratio.

Chain of Vitamin D3 receptor (Homo sapiens) (P11473 whole entry, looked up): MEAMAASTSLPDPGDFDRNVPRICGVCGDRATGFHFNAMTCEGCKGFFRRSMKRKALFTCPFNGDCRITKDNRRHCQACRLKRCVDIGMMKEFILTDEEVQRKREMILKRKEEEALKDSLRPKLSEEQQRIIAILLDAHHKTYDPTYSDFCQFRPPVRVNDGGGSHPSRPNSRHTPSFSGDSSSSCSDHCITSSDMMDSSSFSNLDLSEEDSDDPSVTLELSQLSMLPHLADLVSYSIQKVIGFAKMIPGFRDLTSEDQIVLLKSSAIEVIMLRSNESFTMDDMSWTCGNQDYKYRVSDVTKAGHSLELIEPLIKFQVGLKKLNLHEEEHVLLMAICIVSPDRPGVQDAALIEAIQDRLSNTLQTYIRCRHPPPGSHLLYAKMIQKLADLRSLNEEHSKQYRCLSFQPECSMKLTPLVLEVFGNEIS

This assay has as its target Vitamin D3 receptor (Homo sapiens) (UniProt P11473). Kind of assay: qHTS assay to identify small molecule antagonists of the vitamin D receptor (VDR) signaling pathway (AID 743223). Particulars: VDR-UAS-bla HEK293T, beta-lactamase FRET ratio, 16 h; series mostly up to 61 µM. From the text:
U.S. Tox21 Program National Center for Advancing Translational Sciences [NCATS] NIH Chemical Genomics Center [NCGC] U.S. Environmental Protection Agency [EPA] National Institutes of Environmental Health Sciences [NIEHS] National Toxicology Program [NTP] U.S. Food and Drug Administration [FDA] Tox21 Assay Overview: The vitamin D receptor (VDR), a member of nuclear hormone receptor superfamily, plays a critical role in calcium homeostasis and bone metabolism. It is also involved in cell differentiation and growth, and thrombogenicity.
Tox21 Assay Protocol Summary: VDR-bla cells were dispensed at 2,000 cells/5 uL of assay medium per well into black wall/clear-bottom 1536-well plates using a Multidrop Combi (Thermo Fisher Scientific, Waltham, MA) dispenser. After the assay plates were incubated at a 37C and 5% CO2 for 4 h, 23 nL of compounds dissolved in DMSO, positive controls or DMSO only was transferred to the assay plate by a Pintool station (Kalypsys, San Diego, CA), followed by addition of 1 uL of 1alpha, 25-Dihydroxy Vitamin D3 (3 nM, final concentration in the wells) using a Bioraptr Flying Reagent Dispenser (FRD) workstation (Beckman Coulter, Indianapolis, IN). The plates were incubated at 37C and 5% CO2 for 16 h, and then 1 uL of LiveBLAzerTM B/G FRET substrate was added using a Bioraptr FRD. The plates were incubated at room temperature for 2 h and fluorescence intensity was measured by an Envision plate reader (PerkinElmer, Shelton, CT).
For orientation: Quantitative high-throughput screening tests each substance at several concentrations.
`ClC(Cl)Cl`: the result was inactive.

Turning to `Cc1cn([C@@H]2O[C@H](CO)[C@@H](O)[C@@H]2F)c(=O)[nH]c1=O`, the result was inactive.

Turning to `COc1ccc(Nc2ccc(OC)cc2)cc1`, the result was inactive.

For `CC(=O)Oc1cc(C(C)C)c(OCCN(C)C)cc1C`, the outcome was inactive.

As to `C=Cc1ccccc1`, the outcome was inactive.

As to `ICCc1ccccc1`, the result was inactive.

On to `Cc1c(C(=O)NCCO)[n+](=O)c2ccccc2n1[O-]`, for which the outcome was inactive.

For `CC1=C(O)C(=O)OC1C` (stereo not given), the result was inactive.

For `Cc1c(N)cccc1N`, the result was inactive.

Take `CC(C)C(=O)OC/C=C/c1ccccc1`: the result was inactive.

Consider `CCN(CC)CC1CCCCN1CC(=O)N1c2ccccc2C(=O)Nc2cccnc21` (stereo not given), for which the outcome was inactive.

Regarding `O=C(O)[C@@H]1CSCN1`, the outcome was inactive.

`CN1CCN(C2=Nc3ccccc3Oc3ccc(Cl)cc32)CC1`: the outcome was inactive.

With `CC(=O)O[C@H]1CC[C@@]2(C)C(=CC[C@@H]3[C@@H]2CC[C@]2(C)C(C(C)=O)=CC[C@@H]32)C1`, the result was inactive.

As for `CN1CCN(c2c(F)cc3c(=O)c(C(=O)O)cn(CCF)c3c2F)CC1`, the outcome was inactive.

On to `CCOC(=O)CS`, for which the outcome was inactive.

Take `CCCCCOc1ccc(C2SC(=O)NC2=O)cc1OCC` (stereo not given): the result was inactive.

On to `CCCCNc1cc(C(=O)O)cc(S(N)(=O)=O)c1Oc1ccccc1`, for which the result was inactive.

On to `O=c1oc2c(O)c(O)cc3c(=O)oc4c(O)c(O)cc1c4c23`, for which the outcome was inactive.

Regarding `O=Cc1ccc(F)c(Br)c1`, the outcome was inactive.

For `O=C1C=CC(=O)O1`, the outcome was inactive.

As for `NS(=O)(=O)c1cc(-c2nn[nH]n2)c(NCc2cccs2)cc1Cl`, the outcome was inactive.

With `CC(=O)Nc1ccc(C)c(Cl)c1`, the outcome was inactive.

Consider `CN1CCN(C2=Nc3cc(F)ccc3Cc3ccccc32)CC1`, for which the result was inactive.

Turning to `C[C@@H](N)C(=O)O`, the outcome was inactive.

On to `O=C(Cl)c1cccc([N+](=O)[O-])c1`, for which the outcome was inactive.

As to `CCCCCCCCOC(=O)CCCCCCCCC(=O)OCCCCCCCC`, the outcome was inactive.

For the compound `O=C(O)c1cccc(Cl)c1Cl`, the outcome was inactive.

For `CC(C)(C)c1ccc(OC(=O)c2ccccc2O)cc1`, the outcome was inactive.

Take `CCC1(C)NC(=O)NC1=O` (stereo not given): the result was inactive.

Turning to `CCOc1ccccc1N`, the outcome was inactive.

In the case of `O=C(O)c1ccccc1Nc1cc(Cl)ccc1C(=O)O`, the outcome was inactive.

`OCCN(CCO)CCN(CCO)CCO`: the result was inactive.

`C[C@@H]1CN(c2c(F)c(F)c3c(=O)c(C(=O)O)cn(C4CC4)c3c2F)C[C@H](C)N1`: the result was inactive.

Turning to `CCCCNC(=S)NCCCC`, the result was inactive.

For the compound `CC(C)NC[C@@H](O)COc1cccc2ccccc12`, the outcome was inactive.

Consider `Cc1ccc(C=O)s1`, for which the result was inactive.

Regarding `Cc1cc2c(s1)Nc1ccccc1N=C2N1CCN(C)CC1`, the outcome was inactive.

Take `CC1=NN(c2cc(Cl)c(S(=O)(=O)O)cc2Cl)C(=O)C1N=Nc1ccc(S(=O)(=O)O)cc1` (stereo not given): the result was inactive.

As for `CCCC(CCC)(C(=O)OCC)C(=O)OCC`, the result was inactive.

These data come from PubChem BioAssay (Tox21).
